In PubChem BioAssay (NCATS):
Inconclusive results are not listed. Active and inactive are the calls of the source. Unless noted, the call rests on the fitted dose curve; in most records, active means well fitted curve in the direction sought with a large enough effect; inconclusive means small, poorly fitted or top-dose-only effect, or another doubt; inactive means no such curve, though single readings can be large; an effect the other way counts as inactive or inconclusive.

Experiments:
[1] = Cell Viability - BJ (AID 421; calls by dose curve;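 further: potency means the concentration at half of the fitted maximal effect; cells exposed to compound for 40 hours at 37 °C before readout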); details: BJ fibroblast viability, qHTS
Method in brief: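 Cytotoxicity as drop in intracellular ATP (CellTiter-Glo, 20 min RT) after 40 hr compound exposure of BJ fibroblasts at 37 °C. Titrations scaled between DMSO and 100 uM tamoxifen, Hill-fitted for AC50.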

[2] = Cell Viability - Jurkat (AID 426;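 active means dose-dependent loss of cell ATP signal giving a full or clear fitted curve, ranked by lower potency value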;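 further: potency means the concentration at half of the fitted maximal effect; cells exposed to compound for 40 hours at 37 °C before ATP read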); details: qHTS
Method in brief: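 Luminescent ATP read-out (CellTiter-Glo, 20 min at room temperature) after 40 hr compound exposure at 37 °C of Jurkat E6-1 cells, 5000/well. Decreased ATP taken as cytotoxicity; AC50 from standard Hill equation.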

[3] = Cell Viability - Hek293 (AID 427;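 active means compounds whose dose-response curve shows a full or clear partial loss of cell viability, called from curve shape rather than a numeric limit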;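 further: potency means the concentration at half of the fitted maximal effect; cells exposed to compound for 40 hours at 37 °C before reading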); details: qHTS
Method in brief: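 Luminescent ATP content (CellTiter-Glo, 20 min at room temperature) was measured after a 40 hr, 37 °C compound exposure of HEK293 cells. AC50 values came from Hill-equation fits of qHTS concentration-response data normalized to DMSO and 100 uM tamoxifen.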

[4] = Cell Viability - HepG2 (AID 433; calls by dose curve;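 further: potency means the concentration at half of the fitted maximal effect; cells exposed to compound for 40 hours; potency for ATP loss meaning cytotoxicity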); details: qHTS
Method in brief: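 ATP luminescence (CellTiter-Glo) after 40 h compound exposure, 37 °C, HepG2, 1500 cells/well, complete medium. Normalized: DMSO = basal, 100 uM tamoxifen = 100% inhibition. AC50 via standard Hill equation.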

[5] = Cell Viability - MRC5 (AID 434; calls by dose curve;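 further: potency means the concentration at half of the fitted maximal effect; cells exposed to compound for 40 hours at 37 °C; potency reflects cytotoxicity seen as loss of intracellular ATP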); details: MRC5 lung fibroblast viability, qHTS
Method in brief: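 ATP luminescence read-out (CellTiter-Glo, 20 min RT) after 40 hr, 37 °C compound exposure of 1500 MRC5 cells/well. Data normalized to DMSO (basal) and 100 uM tamoxifen (100% inhibition); AC50 from standard Hill equation.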

[6] = Cell Viability - SK-N-SH (AID 435; calls by dose curve; further: potency means the concentration at half of the fitted maximal effect); details: SK-N-SH neuroblastoma cell viability qHTS
Method in brief: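 CellTiter-Glo ATP luminescence, 20 min RT read; cells pre-plated 5 hr, compound 40 hr at 37 °C, 1500 cells/well, complete medium. Normalized DMSO = 0, 100 uM tamoxifen = 100% inhibition; Hill-fit AC50.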

[7] = target: Mitogen-activated protein kinase 10 (Mus musculus) (UniProt Q61831); assay: JNK3 AlphaScreen Assay (AID 530; active means well fitted curve in either direction with a large enough effect, not every such curve was filed as active;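 further: kinase came from lysate of stimulated human HepG2 cells; signal reports phosphorylation of biotinylated GST-cJun 1-79 at Ser73 with 10 µM ATP; on the % scale 0 is the no-effect control and ±100 the full control effect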); details: JNK3 lysate, c-Jun phosphorylation; series mostly up to 57.1 µM
Method in brief: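 HepG2 lysate (IL-1b/TNFa pre-activated) + biotin-GST-cJun 1-79 + anti-pSer73 cJun; cpd titration, 15 min RT; ATP 10 uM start; Tris pH 7.6, MgCl2, DTT, vanadate; beads in EDTA buffer; AlphaScreen.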

[8] = Cell Viability - N2a (AID 540); details: N2a mouse neuroblastoma cell viability; activity change, negative = cytotoxicity: at 92.2 µM (top of the series);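 further: plate controls were DMSO alone for no effect and tamoxifen control for full effect; nearly all actives have a fitted effect of over 45% in size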
Method in brief: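 N2a mouse neuroblastoma, 1500 cells/well, 5 hr settle; compound 40 hr, 37 °C; CellTiter-Glo 20 min RT; luminescence; Hill-fit AC50.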

[9] = Cell Viability - NIH 3T3 (AID 541); details: NIH 3T3 cell viability, qHTS; activity change, negative = cytotoxicity: at 92.2 µM (top of the series);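 further: cells exposed to compound for 40 hours; plate controls were DMSO alone for no effect and tamoxifen positive control for full effect; nearly all actives have a fitted effect of over 25% in size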
Method in brief: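 qHTS format; 40 hr compound exposure, 37 °C; CellTiter-Glo luminescence (cellular ATP) read-out after 20 min at RT. Decrease in ATP = cytotoxicity; AC50 from standard Hill fit.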

[10] = Cell Viability - HUV-EC-C (AID 542); details: HUV-EC-C endothelial cell viability, qHTS; series mostly up to 92.2 µM;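 further: cells exposed to compound for 40 hours; on the % scale 0 is the no-effect control and ±100 the full control effect; nearly all actives have a fitted effect of over 35% in size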
Method in brief: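 Luminescent ATP read-out (CellTiter-Glo, 20 min room temperature) after 40 hr compound treatment of HUV-EC-C cells at 37 °C. Concentration-response data fitted with the standard Hill equation to give AC50; tamoxifen and doxorubicin served as positive controls.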

[11] = Cell Viability - H-4-II-E (AID 543); details: H-4-II-E rat hepatoma viability; series mostly up to 92.2 µM;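 further: cells exposed to compound for 40 hours; on the % scale 0 is the no-effect control and ±100 the full control effect; nearly all actives have a fitted effect of over 35% in size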
Method in brief: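 qHTS, rat hepatoma H-4-II-E, 1500 cells/well; 40 hr compound exposure, 37 °C; CellTiter-Glo ATP luminescence after 20 min RT; AC50 by standard Hill fit.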

[12] = Cell Viability - SH-SY5Y (AID 544); details: SH-SY5Y neuroblastoma cell viability; viability change, negative = cytotoxic: at 92.2 µM (top of the series);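 further: cells exposed to compound for 40 hours; nearly all actives have a fitted effect of over 55% in size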
Method in brief: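 SH-SY5Y, 1500 cells/well, 5 hr pre-incubation 37 °C; cpd 40 hr 37 °C; CellTiter-Glo 20 min RT; luminescence (ATP) read. qHTS concentration-response, Hill fit → AC50. Tamoxifen, doxorubicin as positive controls.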

[13] = Cell Viability - Renal Proximal Tubule (AID 545); details: renal proximal tubule cells viability, primary cells of rat origin; series mostly up to 91.7 µM;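 further: cells exposed to compound for 40 hours; nearly all actives have a fitted effect of over 40% in size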
Method in brief: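 Rat kidney proximal tubule cells, freshly isolated; 1000 cells/well, 5 hr settle, compound 40 hr 37 °C. CellTiter-Glo 20 min RT, luminescence read. AC50 by standard Hill fit.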

[14] = Cell Viability - Mesenchymal (AID 546); details: mesenchymal cells viability, qHTS; series mostly up to 91.7 µM;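 further: cells exposed to compound for 40 hours before reading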
Method in brief: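 Human renal mesenchymal cells (glomerulus-derived), 1000 cells/well, 5 hr 37 °C pre-incubation; compound 40 hr, 37 °C; CellTiter-Glo, 20 min RT; luminescence; AC50 via Hill equation.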

[15] = Cellular Toxicity (caspase-3) HepG2 (AID 654); details: HepG2 caspase-3 activation, luminescence; series mostly up to 92.2 µM;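 further: cells exposed to compound for 16 hours before reading; 0% = DMSO alone and 100% = caspase signal from 100 µM tamoxifen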
Method in brief: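 Luminescent Caspase-Glo 3/7 readout after 16 hr compound exposure of human hepatocellular carcinoma HepG2 cells at 37 °C; qHTS concentration-response, normalized DMSO = 0%, 100 uM tamoxifen = 100%; AC50 by standard Hill equation.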

[16] = Cellular Toxicity (caspase-3) HUV-EC-C (AID 656); details: HUV-EC-C cells, caspase-3 activation (apoptosis), vehicle = 0, 100 µM tamoxifen = 100%; series mostly up to 92.2 µM
Method in brief: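 Luminescent caspase-3/7 activation (aminoluciferin substrate cleavage) in HUV-EC-C cells after 16 hr compound exposure, 37°C. Signal normalized to DMSO basal and 100 uM tamoxifen as 100%; AC50 from concentration-response fitted with the Hill equation.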

[17] = Cellular Toxicity (caspase-3) SHSY5Y (AID 657); details: SH-SY5Y caspase-3 activation, DMSO zero, 10 µM staurosporine = 100%; series mostly up to 91.7 µM;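 further: cells exposed to compound for 16 hours at 37 °C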
Method in brief: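 Luminescent caspase-3/7 readout (aminoluciferin release) in SH-SY5Y cells after 16 h compound exposure in complete medium. Activity scaled between DMSO basal and 10 uM staurosporine as 100%; concentration-response fitted to Hill equation for AC50.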

[18] = Cellular Toxicity (caspase-3) BJ (AID 658); details: BJ fibroblasts, luminescence, normalized: DMSO 0%, staurosporine 100%; series mostly up to 91.7 µM;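 further: cells exposed to compound for 16 hours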
Method in brief: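 qHTS, BJ fibroblasts, 1000 cells/well; 5 hr preincubation, 16 hr compound, 37 °C; Caspase-Glo 3/7 reagent, 1 hr RT; luminescence. DMSO = 0%, 10 uM staurosporine = 100%. Hill-equation AC50.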

[19] = Cellular Toxicity (caspase-3) MRC-5 (AID 659); details: MRC-5 cells, luminescence, normalized: DMSO 0%, 10 µM staurosporine 100%; series mostly up to 91.7 µM;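 further: cells exposed to compound for 16 h at 37 °C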
Method in brief: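 MRC-5 fibroblasts, 1500/well; 16 h cpd, 37 °C; Caspase-Glo 3/7, 1 h RT; lumi read. Norm: DMSO = 0%, 10 uM staurosporine = 100%. Hill-fit AC50 from qHTS conc-response.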

[20] = Cellular Toxicity (caspase-3) Jurkat (AID 655); details: Jurkat caspase-3 activation, luminescence; caspase-3 activation: at 92.2 µM (top of the series), DMSO = 0%, tamoxifen = 100%;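 further: cells exposed to compound for 16 h at 37 °C before reading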
Method in brief: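 Luminescent caspase-3/7 readout (aminoluciferin substrate cleavage) in human T-cell leukemia Jurkat cells after 16 hr compound exposure. Concentration-response normalized to DMSO and 100 uM tamoxifen; AC50 by standard Hill equation.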

Cc1ccc2cccnc2c1
inactive: Potency [1] > 92 µM | Potency [2] > 92 µM | Potency [3] > 92 µM | Potency [4] > 92 µM | Potency [5] > 92 µM | Potency [6] > 92 µM | outcome [7] | activity change, negative = cytotoxicity [8] -6.28% | Potency [9] | Potency [10] | Potency [11] | Potency [12] | Potency [13] | Potency [14] | Potency [15] | outcome [16] | outcome [17] | outcome [18] | outcome [19]

CC(C)=C1CCC(C)CC1=O (stereo unspecified)
inactive: Potency [1] > 92 µM | Potency [2] > 92 µM | Potency [3] > 92 µM | Potency [4] > 92 µM | Potency [5] > 92 µM | Potency [6] > 92 µM | outcome [7] | activity change, negative = cytotoxicity [8] -3.2% | Potency [9] | Potency [10] | Potency [11] | Potency [12] | Potency [13] | Potency [14] | Potency [15] | caspase-3 activation [20] -1.31% | outcome [16] | outcome [17] | outcome [19]

Cc1ccc(N(C)C)cc1
inactive: Potency [1] > 92 µM | Potency [2] > 92 µM | Potency [3] > 92 µM | Potency [4] > 92 µM | Potency [5] > 92 µM | Potency [6] > 92 µM | outcome [7] | activity change, negative = cytotoxicity [8] -13.1% | Potency [9] | Potency [10] | Potency [11] | Potency [12] | Potency [13] | Potency [15] | caspase-3 activation [20] 2.02% | outcome [16] | outcome [17] | outcome [18] | outcome [19]

O=[N+]([O-])c1cccc(Cl)c1
inactive: Potency [1] > 92 µM | Potency [2] > 92 µM | Potency [3] > 92 µM | Potency [4] > 92 µM | Potency [5] > 92 µM | Potency [6] > 92 µM | outcome [7] | activity change, negative = cytotoxicity [8] -8.23% | Potency [9] | Potency [10] | Potency [11] | Potency [12] | Potency [13] | Potency [14] | Potency [15] | caspase-3 activation [20] -3.2% | outcome [16] | outcome [17] | outcome [19]

C=Cc1ccccc1C=C
inactive: Potency [1] > 92 µM | Potency [2] > 92 µM | Potency [3] > 92 µM | Potency [4] > 92 µM | Potency [5] > 92 µM | Potency [6] > 92 µM | outcome [7] | activity change, negative = cytotoxicity [8] 7.3% | Potency [9] | Potency [10] | Potency [11] | Potency [12] | Potency [13] | Potency [14] | caspase-3 activation [20] -0.124% | outcome [16] | outcome [17] | outcome [18] | outcome [19]

Nc1c(Cl)cc(Cl)cc1Cl
inactive: Potency [1] > 92 µM | Potency [2] > 92 µM | Potency [3] > 92 µM | Potency [4] > 92 µM | Potency [5] > 92 µM | Potency [6] > 92 µM | outcome [7] | activity change, negative = cytotoxicity [8] -11.7% | Potency [9] | Potency [10] | Potency [11] | Potency [12] | Potency [13] | Potency [14] | Potency [15] | outcome [16] | outcome [17] | outcome [18] | outcome [19]

CC/C=C/C#N
inactive: Potency [1] > 92 µM | Potency [2] > 92 µM | Potency [3] > 92 µM | Potency [4] > 92 µM | Potency [5] > 92 µM | Potency [6] > 92 µM | outcome [7] | activity change, negative = cytotoxicity [8] -7.86% | Potency [9] | Potency [10] | Potency [11] | Potency [12] | Potency [13] | Potency [14] | caspase-3 activation [20] -0.0351% | outcome [16] | outcome [17] | outcome [18] | outcome [19]

Cc1ccc(Cl)cc1
inactive: Potency [1] > 92 µM | Potency [2] > 92 µM | Potency [3] > 92 µM | Potency [4] > 92 µM | Potency [5] > 92 µM | Potency [6] > 92 µM | outcome [7] | activity change, negative = cytotoxicity [8] 1.61% | Potency [9] | Potency [10] | Potency [11] | Potency [12] | Potency [13] | Potency [14] | caspase-3 activation [20] 1.47% | outcome [16] | outcome [17] | outcome [18] | outcome [19]

CCCCCCCCCCCCOCC1CO1 (stereo unspecified)
inactive: Potency [1] > 92 µM | Potency [2] > 92 µM | Potency [3] > 92 µM | Potency [4] > 92 µM | Potency [5] > 92 µM | Potency [6] > 92 µM | outcome [7] | activity change, negative = cytotoxicity [8] 0.002% | Potency [9] | Potency [10] | Potency [11] | Potency [12] | Potency [13] | Potency [14] | Potency [15] | caspase-3 activation [20] 3.67% | outcome [16] | outcome [17] | outcome [19]
